In assay [1] the target is DNA dC->dU-editing enzyme APOBEC-3G (Homo sapiens) (UniProt Q9HC16). In words: qHTS for inhibitors of Vif-A3G interactions: Validation (AID 588379). Also: 0% is about no effect. An outline of the steps: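 HeLa cells stably expressing Vif and A3G-eYFP, 700 cells/well, incubated overnight at 37 deg C, then exposed to compound overnight at 37 deg C. Inhibition of Vif-mediated degradation read as increased yellow fluorescence (Ex 488/Em 500-530) by laser-scanning cytometry.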
(In general: qHTS replaces the single test concentration by a dilution series.)

Assay [2] addresses Luciferin 4-monooxygenase (Photinus pyralis) (UniProt P08659). Put plainly: Biochemical firefly luciferase enzyme assay for NPC (AID 624030).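 Also: purified P. pyralis luciferase at 10 nM with luciferin and ATP substrate; series mostly up to about 59 µM; 0% = DMSO and -100% = full luciferase inhibition by PTC124 control; nearly all actives have a fitted effect of over 70% in size.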 An outline of the steps: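 Purified P. pyralis luciferase at 10 nM in 50 mM Tris Acetate (final), luminescence read within 5 minutes of enzyme addition to compounds. Activity normalised to PTC124 versus DMSO; concentration-response curves classed by r2, magnitude and activity.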

In assay [3] the target is Androgen receptor (Homo sapiens) (UniProt P10275). Put plainly: qHTS assay for small molecule agonists of androgen receptor signaling (AID 588515; active = well fitted curve in the direction sought with a large enough effect in the signal ratio, with a control signal flat; the % refers to the signal ratio; also: % is scaled to controls: 0 for no effect and ±100 for the full control effect). The conditions noted are these: AR-UAS-bla HEK293, beta-lactamase ratio, agonist 16 h; stronger effect = higher value. An outline of the steps:
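EC50 and efficacy came from Hill fits of titrations (up to 92 uM) normalized to 30 nM R1881 as 100% and DMSO as 0%. Compound exposure was 16 h at 37 C on AR-UAS-bla HEK293 cells, with a 405/460/530 nm CCF4 fluorescence read.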

For assay [4] the target is unchanged. Put plainly: qHTS assay for small molecule antagonists of androgen receptor signaling (AID 588516; active = well fitted curve in the direction sought with a large enough effect in the signal ratio, with a control signal flat, not every such curve was filed as active; the % refers to the signal ratio; also: % is scaled to controls: 0 for no effect and ±100 for the full control effect). Put shortly:
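AR-UAS-bla-GripTite HEK 293 cells (2000/well, 5 h at 37 C) received compound titrations, then R1881 at 10 nM final; after 16 h at 37 C, CCF4 dye 2 h RT, beta-lactamase fluorescence read; IC50 from Hill fits.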

Assay [5] concerns the target Bile acid receptor (Homo sapiens) (UniProt Q96RI1). Put plainly: qHTS assay for small molecule antagonists of farnesoid X receptor signaling (AID 588526; calls by dose curve; also: % is scaled to controls: 0 for no effect and ±100 for the full control effect). Put shortly:
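Antagonist mode: titrated compounds tested against chenodeoxycholic acid stimulation (normalized to 50 uM CDCA and DMSO) in GeneBLAzer HEK293T cells for 16 h. Beta-lactamase read by CCF4 fluorescence; IC50 from Hill fits.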

The target in assay [6] is Glucocorticoid receptor (Homo sapiens) (UniProt P04150). In words: qHTS assay for small molecule agonists of glucocorticoid receptor signaling (AID 588532; active = well fitted curve in the direction sought with a large enough effect in the signal ratio, with a control signal flat; the % refers to the signal ratio;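 also: 100% = dexamethasone at 0.1 µM and 0% = DMSO only wells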). The conditions noted are these: HeLa MMTV-bla, beta-lactamase ratio, agonist, 18 h; stronger effect = higher value; percent of dexamethasone control, DMSO zero. Put shortly:
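Cells were plated and rested 3-5 h at 37 C, compounds were added in titration and incubated 18 h, then CCF4 substrate was loaded for 2 h at RT before reading blue/green fluorescence. EC50 came from Hill-equation fitting.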

For assay [7] the target is unchanged. Put plainly: qHTS assay for small molecule antagonists of glucocorticoid receptor signaling (AID 588533; active = well fitted inhibition curve with a large enough effect in the signal ratio, with a control signal flat, not every such curve was filed as active; the % refers to the signal ratio;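 also: cells stimulated with 2 nM dexamethasone as agonist; % is scaled to controls: 0 for no effect and ±100 for the full control effect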). An outline of the steps: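 Antagonist-mode qHTS: compound titrations added to GRE-bla HeLa cells, then dexamethasone 2 nM final; 18 h, 37 C. CCF4 FRET fluorescence normalized to dexamethasone and DMSO; IC50 from Hill fit.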
A short description of assay [8]: qHTS assay for small molecule antagonists of peroxisome proliferator-activated receptor delta signaling (AID 588535; active = well fitted inhibition curve with a large enough effect in the signal ratio, with a control signal flat, not every such curve was filed as active; the % refers to the signal ratio;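 as to max response: cells co-treated with a PPAR-delta agonist as stimulator during compound exposure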). The conditions noted are these: HEK293T PPARd-UAS-bla, beta-lactamase FRET ratio, 18 h; 460 nm channel. An outline of the steps:
(§1)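 Antagonist-mode beta-lactamase reporter (GeneBLAzer PPAR-delta-UAS-bla) in HEK293T cells, 2% charcoal/dextran FBS, 4000 cells/well. Compound titrations, 18 h at 37 C; CCF4 ratio read, IC50 and efficacy from Hill fits.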

The target in assay [9] is Peroxisome proliferator-activated receptor delta (Homo sapiens) (UniProt Q03181). The assay is described as above. Put shortly:
as §1

Assay [10] addresses Peroxisome proliferator-activated receptor gamma (Homo sapiens) (UniProt P37231). Put plainly: qHTS assay for small molecule agonists of peroxisome proliferator-activated receptor gamma signaling (AID 588536; active = well fitted curve in the direction sought with a large enough effect in the signal ratio, with a control signal flat, not every such curve was filed as active; the % refers to the signal ratio;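 also: 0% = DMSO basal wells and 100% = rosiglitazone at 2 µM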). Put shortly: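 HEK293 UAS-bla reporter line, 1% charcoal/dextran FBS; titration, 16 h, 37 C; CCF4 loading 2 h RT; fluorescence 460/530 nm. Normalized to rosiglitazone 2 uM = 100%, DMSO = 0%.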

Assay [11] shares this target. In words: qHTS assay for small molecule antagonists of peroxisome proliferator-activated receptor gamma signaling (AID 588537; active = well fitted inhibition curve with a large enough effect in the signal ratio, with a control signal flat, not every such curve was filed as active; the % refers to the signal ratio;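 also: reporter cells co-stimulated with 50 nM rosiglitazone agonist during compound treatment; % of control where 0% means no effect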). Put shortly:
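PPARγ-UAS-bla HEK293 cells (3000/well) in 1% charcoal/dextran-stripped FBS are treated with compound, then stimulated with 50 nM rosiglitazone for 16 h at 37 °C. Read-out is CCF4 β-lactamase fluorescence after 2 h at RT. IC50 comes from Hill fits normalised to rosiglitazone and DMSO.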

Assay [12] deals with Vitamin D3 receptor (Homo sapiens) (UniProt P11473). Put plainly: qHTS assay for small molecule agonists of vitamin D receptor signaling (AID 588543; calls by dose curve;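 also: 0% = DMSO basal and 100% = reference agonist control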). An outline of the steps:
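GeneBLAzer VDR-UAS-bla HEK293T cells in 2% charcoal-stripped FBS medium were dosed with compound titrations for 16 h at 37 °C; CCF4 β-lactamase readout (405 nm ex, 460/530 nm em). EC50 and efficacy from Hill fits, normalized to 50 nM calcitriol (100%) and DMSO (0%).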

A short description of assay [13]: qHTS assay for small molecule agonists of retinoid X receptor alpha signaling (AID 588544). The conditions noted are these: HEK293T RXRa-UAS-bla, beta-lactamase reporter, 18 h; 530 nm emission.
The target of assay [14] is Thyroid hormone receptor beta (Homo sapiens) (UniProt P10828). In words: qHTS assay for small molecule agonists of thyroid hormone receptor beta signaling (AID 588545; calls by dose curve;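 also: 0% = DMSO only and 100% = 10 nM T3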). Put shortly:
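TR-UAS-bla-GripTite HEK 293 cells in medium with 2% charcoal/dextran FBS, 0.1 mM NEAA and 1 mM sodium pyruvate were treated with titrated compounds for 18 hrs at 37 C. Beta-lactamase reporter was read with CCF4 dye (ex 405, em 460/530 nm); EC50 from Hill fits.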

A short description of assay [15]: qHTS assay for small molecule antagonists of retinoid X receptor alpha signaling (AID 588546). The conditions noted are these: HEK293T RXRa-UAS-bla, beta-lactamase ratio, antagonist mode; measured here: W530 green channel, cytotoxicity proxy. An outline of the steps:
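Beta-lactamase reporter inhibition, read as CCF4 fluorescence ratio (ex 405, em 460/530 nm) after 2 h at RT. HEK293T UAS-bla cells, 2500/well, were stimulated with 9-cis-RA at 500 or 100 nM final alongside test compound for 18 h at 37 C.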

The target in assay [16] is Thyroid hormone receptor beta (Homo sapiens) (UniProt P10828). Put plainly: qHTS assay for small molecule antagonists of thyroid hormone receptor beta signaling (AID 588547; active = well fitted inhibition curve with a large enough effect in the signal ratio, with a control signal flat, not every such curve was filed as active; the % refers to the signal ratio). The conditions noted are these: TR-UAS-bla HEK293, beta-lactamase ratio, antagonist mode, 18 h. An outline of the steps:
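TR-UAS-bla GripTite HEK293 cells in 2% charcoal/dextran FBS medium; compounds 0.59 nM to 92 uM with T3 at 0.4nM final, 18 h at 37 C. Beta-lactamase read by CCF4 fluorescence (460/530 nm); Hill fits gave IC50 and efficacy.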

Assay [17] has as its target Voltage-gated inwardly rectifying potassium channel KCNH2 (Homo sapiens) (UniProt Q12809). In words: qHTS Assay for Small Molecule Inhibitors of the Human hERG Channel Activity (AID 588834).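 Also: top concentration of the series differs between compounds; % is scaled to controls: 0 for no effect and ±100 for the full control effect; lower thallium flux fluorescence means stronger hERG block; nearly all actives have a fitted effect of over 50% in size.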 Put shortly:
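U2OS cells transduced with hERG via BacMam (MOI ~100), plated 2000/well, loaded with FluxOR thallium dye, compound ~10 min, then stimulation buffer; fluorescence decrease read kinetically; AC50 from Hill fits.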

Assay [18] in a line: S16 Schwann cell viability assay (CellTiter-Glo assay) (AID 624031).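 Also: cellular ATP luminescence as a viability measure; series mostly up to about 58 µM; plate controls were DMSO-treated cells for no effect and cell-free wells for full effect; nearly all actives have a fitted effect of over 70% in size.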 An outline of the steps:
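Untransfected S16 rat Schwann cells; compound 24 h, 37 °C/5% CO2; CellTiter-Glo ATP luminescence. % activity vs no-cell wells and DMSO controls (0%); concentration-effect curves classed by r2, response magnitude, activity.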
On the technique in general: Cellular ATP, detected with luciferase, serves as a proxy for viable cell number.

The target of assay [19] is Estrogen receptor (Homo sapiens) (UniProt P03372). In words: qHTS assay for small molecule antagonists of estrogen receptor alpha signaling (AID 588513; active = well fitted curve in the direction sought with a large enough effect in the signal ratio, with a control signal flat, not every such curve was filed as active; the % refers to the signal ratio; also: % is scaled to controls: 0 for no effect and ±100 for the full control effect). An outline of the steps: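 ER-alpha-UAS-bla GripTite HEK 293 cells in medium with 2% charcoal/dextran-treated FBS were preincubated 4 h at 37 C, dosed with compound (1:2 titration), stimulated with 0.5nM 17-beta-estradiol for 18 h, then read by CCF4 beta-lactamase fluorescence.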

Assay [20] has the same target. In words: qHTS assay for small molecule agonists of estrogen receptor alpha signaling (AID 588514; calls by dose curve;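 also: 0% = vehicle only and 100% = reference agonist; nearly all actives have a fitted effect of over 70% in size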). Put shortly: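 ER-alpha-UAS-bla GripTite HEK293 cells, 5000/well in 2% charcoal/dextran-stripped FBS medium, treated with compound titrations 18 h at 37 C. CCF4 beta-lactamase read by fluorescence after 2 h RT; normalised to 20 nM 17-beta-estradiol (100%) and DMSO (0%), Hill fit for EC50 and efficacy.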

The results in this text go back to PubChem BioAssay (NCATS).

Values joined by “and” are separate entries in the source; they are usually repeats but may differ in a detail not shown here. Identical values can stand only once. Results filed as inconclusive are left out. Active and inactive are the calls of the source. Unless noted, calls follow the shape of the dose curve; as a rule, active = well fitted curve in the direction sought with a large enough effect; inconclusive = small, poorly fitted or top-dose-only effect, or another doubt; inactive = no such curve, though single readings can be large; an effect the other way counts as inactive or inconclusive.

Chain of Estrogen receptor (Homo sapiens) (P03372 whole entry, looked up): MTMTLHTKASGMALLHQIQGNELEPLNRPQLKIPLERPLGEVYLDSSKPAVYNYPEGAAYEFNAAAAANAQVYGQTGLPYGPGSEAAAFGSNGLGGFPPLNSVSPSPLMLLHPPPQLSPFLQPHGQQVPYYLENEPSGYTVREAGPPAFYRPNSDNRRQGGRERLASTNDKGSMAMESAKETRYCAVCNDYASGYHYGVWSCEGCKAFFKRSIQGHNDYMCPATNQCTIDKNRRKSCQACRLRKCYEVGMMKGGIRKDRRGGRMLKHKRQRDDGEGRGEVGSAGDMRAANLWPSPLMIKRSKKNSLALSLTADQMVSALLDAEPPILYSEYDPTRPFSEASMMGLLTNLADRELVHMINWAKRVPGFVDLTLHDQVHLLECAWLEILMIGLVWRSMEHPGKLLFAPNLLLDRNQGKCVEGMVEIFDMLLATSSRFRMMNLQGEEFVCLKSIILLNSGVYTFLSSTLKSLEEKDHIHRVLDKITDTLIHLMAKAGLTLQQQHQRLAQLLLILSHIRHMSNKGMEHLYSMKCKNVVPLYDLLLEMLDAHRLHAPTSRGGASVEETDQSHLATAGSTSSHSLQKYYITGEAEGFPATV
Chain of Glucocorticoid receptor (Homo sapiens) (P04150 whole entry, looked up): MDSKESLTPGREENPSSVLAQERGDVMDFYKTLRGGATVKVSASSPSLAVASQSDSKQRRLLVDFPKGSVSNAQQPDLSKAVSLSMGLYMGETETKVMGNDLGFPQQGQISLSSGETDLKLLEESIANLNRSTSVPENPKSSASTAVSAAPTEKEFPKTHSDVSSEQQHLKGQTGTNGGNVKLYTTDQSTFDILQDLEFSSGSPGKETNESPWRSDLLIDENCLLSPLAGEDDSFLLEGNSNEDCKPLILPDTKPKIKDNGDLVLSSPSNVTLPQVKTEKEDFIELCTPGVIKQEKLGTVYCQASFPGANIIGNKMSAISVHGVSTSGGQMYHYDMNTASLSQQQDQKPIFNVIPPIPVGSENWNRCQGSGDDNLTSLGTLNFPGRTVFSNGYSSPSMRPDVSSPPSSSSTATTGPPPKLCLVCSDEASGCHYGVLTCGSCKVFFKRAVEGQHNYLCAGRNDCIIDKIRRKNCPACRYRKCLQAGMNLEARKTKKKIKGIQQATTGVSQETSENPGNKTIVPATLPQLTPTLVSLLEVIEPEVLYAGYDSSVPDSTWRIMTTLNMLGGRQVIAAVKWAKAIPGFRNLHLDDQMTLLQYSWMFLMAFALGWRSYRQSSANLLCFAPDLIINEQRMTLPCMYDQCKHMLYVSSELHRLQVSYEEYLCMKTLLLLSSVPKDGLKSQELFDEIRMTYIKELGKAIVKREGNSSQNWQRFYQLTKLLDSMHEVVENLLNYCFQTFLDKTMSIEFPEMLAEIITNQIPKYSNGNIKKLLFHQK
Chain of Luciferin 4-monooxygenase (Photinus pyralis) (P08659 whole entry, looked up): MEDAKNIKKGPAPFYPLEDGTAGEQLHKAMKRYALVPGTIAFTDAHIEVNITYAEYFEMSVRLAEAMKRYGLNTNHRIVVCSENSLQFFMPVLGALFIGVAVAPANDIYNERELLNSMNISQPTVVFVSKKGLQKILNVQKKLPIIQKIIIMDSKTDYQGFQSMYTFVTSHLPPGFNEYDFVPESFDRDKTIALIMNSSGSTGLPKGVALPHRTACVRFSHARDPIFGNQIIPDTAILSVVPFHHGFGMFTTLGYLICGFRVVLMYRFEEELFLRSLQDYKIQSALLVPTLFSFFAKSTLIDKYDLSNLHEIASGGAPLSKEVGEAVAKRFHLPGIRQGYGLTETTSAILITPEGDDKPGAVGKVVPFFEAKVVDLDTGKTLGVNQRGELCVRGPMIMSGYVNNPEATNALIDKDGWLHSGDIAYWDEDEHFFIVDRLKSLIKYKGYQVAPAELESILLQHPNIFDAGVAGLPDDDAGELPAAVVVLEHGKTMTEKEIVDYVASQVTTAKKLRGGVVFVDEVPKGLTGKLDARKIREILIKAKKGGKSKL
Chain of Voltage-gated inwardly rectifying potassium channel KCNH2 (Homo sapiens) (Q12809 whole entry, looked up): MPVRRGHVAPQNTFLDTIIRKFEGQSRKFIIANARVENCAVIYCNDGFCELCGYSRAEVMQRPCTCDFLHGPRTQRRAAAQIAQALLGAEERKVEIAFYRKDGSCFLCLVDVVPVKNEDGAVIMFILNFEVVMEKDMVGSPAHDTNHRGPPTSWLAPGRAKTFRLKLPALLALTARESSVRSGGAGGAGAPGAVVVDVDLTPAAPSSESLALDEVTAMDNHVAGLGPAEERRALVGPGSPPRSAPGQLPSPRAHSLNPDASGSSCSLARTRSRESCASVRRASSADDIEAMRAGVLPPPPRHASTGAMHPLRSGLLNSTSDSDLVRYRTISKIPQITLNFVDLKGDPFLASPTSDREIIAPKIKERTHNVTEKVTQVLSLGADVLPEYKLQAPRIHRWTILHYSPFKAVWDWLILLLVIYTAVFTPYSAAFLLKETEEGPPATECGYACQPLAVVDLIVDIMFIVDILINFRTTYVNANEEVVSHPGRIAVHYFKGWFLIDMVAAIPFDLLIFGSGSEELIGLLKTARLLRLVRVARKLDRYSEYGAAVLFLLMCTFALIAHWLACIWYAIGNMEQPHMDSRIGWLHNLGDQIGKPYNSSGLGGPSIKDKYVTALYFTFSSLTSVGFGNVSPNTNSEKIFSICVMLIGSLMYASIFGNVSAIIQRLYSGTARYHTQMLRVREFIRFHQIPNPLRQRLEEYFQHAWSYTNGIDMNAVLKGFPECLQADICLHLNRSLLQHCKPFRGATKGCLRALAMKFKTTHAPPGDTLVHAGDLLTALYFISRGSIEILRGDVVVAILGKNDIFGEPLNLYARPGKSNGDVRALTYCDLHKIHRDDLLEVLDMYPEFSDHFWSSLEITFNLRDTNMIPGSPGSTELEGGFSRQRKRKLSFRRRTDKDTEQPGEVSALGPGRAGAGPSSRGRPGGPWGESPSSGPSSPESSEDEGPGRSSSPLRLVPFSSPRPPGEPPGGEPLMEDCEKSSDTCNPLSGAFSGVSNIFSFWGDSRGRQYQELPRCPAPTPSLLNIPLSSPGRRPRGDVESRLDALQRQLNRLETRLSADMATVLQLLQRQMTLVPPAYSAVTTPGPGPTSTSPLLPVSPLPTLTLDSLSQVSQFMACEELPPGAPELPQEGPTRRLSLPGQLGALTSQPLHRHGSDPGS
Chain of Peroxisome proliferator-activated receptor delta (Homo sapiens) (Q03181 whole entry, looked up): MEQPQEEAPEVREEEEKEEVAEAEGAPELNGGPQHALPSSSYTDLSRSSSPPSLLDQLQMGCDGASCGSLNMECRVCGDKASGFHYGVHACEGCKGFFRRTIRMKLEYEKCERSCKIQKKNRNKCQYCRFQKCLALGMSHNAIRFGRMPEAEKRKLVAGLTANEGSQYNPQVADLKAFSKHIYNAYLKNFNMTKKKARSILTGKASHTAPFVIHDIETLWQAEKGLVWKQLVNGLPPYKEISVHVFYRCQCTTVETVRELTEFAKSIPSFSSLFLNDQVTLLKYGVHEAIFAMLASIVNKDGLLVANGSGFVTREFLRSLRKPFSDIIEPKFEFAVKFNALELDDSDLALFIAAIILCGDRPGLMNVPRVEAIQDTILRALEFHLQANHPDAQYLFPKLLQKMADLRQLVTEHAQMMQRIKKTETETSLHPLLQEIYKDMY
Chain of Thyroid hormone receptor beta (Homo sapiens) (P10828 whole entry, looked up): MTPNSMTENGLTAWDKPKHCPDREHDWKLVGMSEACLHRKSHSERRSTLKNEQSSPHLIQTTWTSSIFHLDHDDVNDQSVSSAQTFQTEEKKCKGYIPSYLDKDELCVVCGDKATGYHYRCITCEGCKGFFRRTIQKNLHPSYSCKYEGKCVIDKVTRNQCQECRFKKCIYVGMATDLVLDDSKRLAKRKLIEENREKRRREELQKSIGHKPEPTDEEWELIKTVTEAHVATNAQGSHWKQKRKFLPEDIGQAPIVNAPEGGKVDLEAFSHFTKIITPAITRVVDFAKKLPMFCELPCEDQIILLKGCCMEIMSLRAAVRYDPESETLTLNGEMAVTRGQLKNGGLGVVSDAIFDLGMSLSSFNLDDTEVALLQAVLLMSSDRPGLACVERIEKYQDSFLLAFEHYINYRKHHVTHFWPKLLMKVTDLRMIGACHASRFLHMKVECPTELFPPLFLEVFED
Chain of Vitamin D3 receptor (Homo sapiens) (P11473 whole entry, looked up): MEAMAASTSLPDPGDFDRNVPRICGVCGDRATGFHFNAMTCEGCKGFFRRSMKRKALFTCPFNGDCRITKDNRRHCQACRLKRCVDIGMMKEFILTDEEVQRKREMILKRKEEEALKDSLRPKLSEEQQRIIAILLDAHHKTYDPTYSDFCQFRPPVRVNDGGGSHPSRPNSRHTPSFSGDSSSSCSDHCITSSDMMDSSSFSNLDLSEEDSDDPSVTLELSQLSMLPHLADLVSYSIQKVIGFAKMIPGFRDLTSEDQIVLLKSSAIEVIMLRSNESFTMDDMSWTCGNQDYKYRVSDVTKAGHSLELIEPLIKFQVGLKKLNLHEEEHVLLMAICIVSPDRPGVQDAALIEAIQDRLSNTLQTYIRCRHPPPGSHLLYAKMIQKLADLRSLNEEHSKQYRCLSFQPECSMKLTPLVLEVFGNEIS
Chain of Bile acid receptor (Homo sapiens) (Q96RI1 whole entry, looked up): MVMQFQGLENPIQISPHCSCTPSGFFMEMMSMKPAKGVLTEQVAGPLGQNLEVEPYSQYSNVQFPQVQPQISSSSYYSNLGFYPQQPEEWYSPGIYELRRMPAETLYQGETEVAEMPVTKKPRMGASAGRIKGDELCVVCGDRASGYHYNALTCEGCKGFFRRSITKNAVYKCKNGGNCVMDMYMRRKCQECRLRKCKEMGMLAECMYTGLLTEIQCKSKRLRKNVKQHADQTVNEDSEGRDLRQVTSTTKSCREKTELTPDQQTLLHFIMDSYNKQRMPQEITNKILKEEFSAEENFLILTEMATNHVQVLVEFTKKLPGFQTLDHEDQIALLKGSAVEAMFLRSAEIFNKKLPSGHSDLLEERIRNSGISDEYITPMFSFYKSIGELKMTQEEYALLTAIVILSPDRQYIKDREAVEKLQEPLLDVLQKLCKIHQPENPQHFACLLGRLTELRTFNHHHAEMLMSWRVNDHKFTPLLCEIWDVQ

For `c1ccc(CN(CC2=NCCN2)c2ccccc2)cc1`, the molecule was classed as inactive in [1]. Moreover, the Potency entry in [2] is “inactive”.

For `CC(O)COc1ccccc1` (stereo not drawn), the activation in assay [3] is 4.06% (inactive); in [6], -13.7% (inactive). Moreover, the call in [4], in assay [5], in assay [7], in [9], in assay [10] and in assay [11] was inactive. Moreover, the call in assay [12] and in [14] was inactive. For the same molecule, the max response in assay [8] was 6.24%; in assay [13], -14.5%; in assay [15], -7.54%. Also, the activity change % (negative = inhibition) in [16] is -6.45% (inactive). In addition, the Potency entry in assay [17], in assay [2] and in assay [18] was “inactive” in each case.

As for `NCCNCCNCCN`, the molecule was called inactive in [5], in assay [7], in [9], in [12] and in assay [14]. Moreover, in assay [6], the activation is 21.8% (inactive). For the same molecule, the max response is 26% in [8], 1.23% in [13] and -7.08% in assay [15]. In addition, in [16], the activity change % (negative = inhibition) is -6.32% (inactive). For the same molecule, the Potency entry in assay [17], in [2] and in assay [18] was “inactive” each time.

As to `Cc1cc(N)c2ccccc2[n+]1CCCCCCCCCC[n+]1c(C)cc(N)c2ccccc21`, the outcome in [1] was inactive. Moreover, the Potency result in assay [17] and in assay [2] was “inactive” throughout.

Take `NCCNCCNCCNCCN`: the activation in [3] is 15.1% (inactive) and -3.31% (inactive); in assay [6], -3.86% (inactive) and -5.35% (inactive). For the same molecule, the molecule was classed as inactive in assay [4], in assay [7], in assay [11], in assay [12] and in [14]. Besides, the max response in assay [13] was -10.7% and -8.96%; in [15], -6.87%. Further, in [16], the activity change % (negative = inhibition) was -25.9% (inactive) and -19% (inactive). Moreover, the Potency result in assay [17], in assay [2] and in [18] was “inactive” in each case.

As to `CCCc1c(OCCCCc2nn[nH]n2)ccc(C(C)=O)c1O`, the call in [5], in assay [7] and in assay [14] was inactive. The activation in assay [6] was -8.74% (inactive). Also, in assay [15], the max response was 22.4%. Also, the Potency result in assay [17] is “inactive”.

On to `Oc1cccc(O)c1`, for which the outcome in assay [19], in assay [7], in [9], in assay [10], in assay [11] and in assay [12] was inactive. Besides, in assay [14], the outcome was inactive. Further, the activation in assay [6] is 1.81% (inactive). Also, the max response was 15.8% in [8], -9.49% in assay [13] and -5.21% in assay [15]. In addition, the Potency result in assay [17], in assay [2] and in [18] was “inactive” throughout.

As to `NC(=O)N/N=C/c1ccc([N+](=O)[O-])o1`, the molecule was classed as inactive in assay [20], in assay [7], in assay [9], in assay [10], in assay [12] and in assay [14]. Further, the activation in [6] was -5.85% (inactive) and -2.6% (inactive). Further, the max response in assay [8] is 4.74%; in assay [15], 1.55% and -8.19%. The activity change % (negative = inhibition) in assay [16] was 0.5% (inactive). Besides, the Potency result in assay [17], in [2] and in assay [18] was “inactive” in each case.

In the case of `CCCCOC(=O)c1ccc(O)cc1`, the molecule was called inactive in assay [5], in assay [7], in [9], in assay [12] and in assay [14]. Moreover, in assay [6], the activation is -4.25% (inactive) and 1.71% (inactive). Also, the max response in assay [8] is -14.2%; in [13] it was 0.828% and -8.13%; in assay [15], -11.5% and -9.16%. In addition, the activity change % (negative = inhibition) in assay [16] is -4.41% (inactive) and 2.19% (inactive). The Potency entry in assay [17] and in [18] was “inactive” in each case.
